Compound activity: PubChem, National Center for Advancing Translational Sciences (NCATS)
NS1 function inh: inhibitors of influenza NS1 protein function. Potency, µM (series often up to 46.1 µM). actives 0.4% (n = 270,000); calls by dose curve; further: actives are rising curves; nearly all actives have a fitted effect of over 50% in size
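A cell-based growth assay was used: compounds that relieve NS1-induced slow growth of budding yeast raise OD600. Assay medium was yeast nitrogen base with ammonium sulphate and -URA supplement, pH 6.0, with 2% galactose.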
SARS PLP yeast: SARS-CoV PLP inhibition in yeast | S. cerevisiae expressing SARS-CoV PLpro, growth rescue | Potency, µM (doses to about 32.9 µM), hits mostly activators | actives 0.19% (n = 330,000); calls by dose curve; further: nearly all actives have a fitted effect of over 55% in size
Pf growth 96h: P. falciparum growth inhibition at 96 hour, primary screen for plastid delayed-death inhibitors. P. falciparum luciferase reporter growth, 96 h. Potency, µM (doses to about 28.7 µM), actives largely listed as inhibitors. AID 504834. actives 6.9% (n = 320,000)
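Erythrocytes infected with luciferase-expressing P. falciparum were dispensed at 2% hematocrit and 0.05% parasitemia (final), then incubated with compounds 96 hours at 37 C in 5% CO2. Luminescence after detection reagent addition reported growth.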
HCV inh: inhibitors of hepatitis C virus infection. Huh7.5.1 HCVcc-Cre infection, luciferase reporter, 44 h. Potency, µM (doses to about 41.8 µM), usual class: inhibitors. actives 3.4% (n = 340,000). AID 651820
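After 44 h co-culture of compound, cells and HCVcc-Cre (~0.5 moi), substrate is added for 15 min at room temperature and luciferase measured over 15 sec. Cells were seeded at 1,000/well and pre-cultured 4 h.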
AMA1 RON2 block: AMA1-RON2 (P. falciparum) interaction inhibition. AlphaScreen AMA1-biotinylated RON2 peptide binding. Potency, µM (series often up to 58.2 µM), actives largely listed as inhibitors. actives 0.2% (n = 360,000); further: nearly all actives have a fitted effect of over 45% in size
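AMA1 (3D7) with his tag at 25 nM final met compounds first, then biotinylated RON2 peptide at 25 nM; detection used donor plus acceptor beads, 10 µg/mL apiece, read by AlphaScreen after 30 min at room temperature.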
Pf growth 48h: inhibits P. falciparum growth in the first generation, 48 h; P. falciparum luciferase growth in erythrocytes, 48 h; Potency, µM (titrated, usually from 28.7 µM), usual class: inhibitors; actives 5.9% (n = 310,000); AID 504832
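Luminescence readout; reporter = integrated firefly luciferase in P. falciparum. RBC culture at 2% hematocrit, 0.1% parasitemia final, 37 C/5% CO2; decreased signal taken as growth inhibition.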
Each line names hits and unclear results; the compound was inactive in the other large screens. Rows were chosen to be rich in hits. Some 12% of all compounds tested hit in one or more screens of this group. Unless noted, the call rests on the fitted dose curve; in most records, active means well fitted curve in the direction sought with a large enough effect; inconclusive means small, poorly fitted or top-dose-only effect, or another doubt; inactive means no such curve, though single readings can be large; an effect the other way counts as inactive or inconclusive.

COC(=O)C1=C(C)N(c2ccc(S(N)(=O)=O)cc2)C(=O)C1	none (no result: Pf growth 48h)
Cc1cc(NC(=O)c2cc3cccc([N+](=O)[O-])c3[nH]2)ccc1F	Pf growth 96h inconclusive, HCV inh 11µM, Pf growth 48h inconclusive
O=[N+]([O-])c1ccc(Oc2cccc(F)c2)c2ccncc12	HCV inh 4µM, Pf growth 48h inconclusive (no result: Pf growth 96h)
CCOC(=O)N/N=C\c1ccc([N+](=O)[O-])o1	Pf growth 96h 8.3µM, HCV inh inconclusive, Pf growth 48h inconclusive
COc1ccc(-c2[nH]c(-c3ccccc3)nc2SCC(=O)Nc2nccs2)cc1	Pf growth 96h inconclusive, HCV inh 14µM
CCN1C(=O)[C@H]2[C@@H](c3ccc(-c4ccc(OC)cc4)cc3)N3CCC[C@@]3(C(=O)OC)[C@H]2C1=O	Pf growth 96h inconclusive, HCV inh inconclusive, Pf growth 48h 13.1µM (no result: NS1 function inh)
COc1ccc(CCC2(C)NC(=O)N(C(C)C(=O)N3c4ccccc4CC3C)C2=O)cc1 (centres undefined)	Pf growth 96h inconclusive, Pf growth 48h 13µM (no result: NS1 function inh)
Cc1onc(-c2ccccc2)c1CNC(=O)Nc1ccc(C(F)(F)F)cc1	Pf growth 96h 4.15µM, HCV inh inconclusive, Pf growth 48h 6.57µM
CCCn1c(-c2cccc([N+](=O)[O-])c2)nc2c1c(=O)[nH]c(=O)n2Cc1ccccc1	Pf growth 96h 5.22µM, HCV inh inconclusive, Pf growth 48h inconclusive
CCOC(=O)c1c(CN2CCCCC2)n(C)c2cc(Br)c(O)cc12	none (no result: Pf growth 96h, Pf growth 48h)
CCc1cccc(CC)c1-n1c(SCn2nnc3ccccc3c2=O)nnc1-c1cccnc1	Pf growth 96h 4.15µM (no result: Pf growth 48h)
CCn1nc(C)c(CN2CCCC(CNS(=O)(=O)c3ccc(OC)cc3)C2)c1C (centres undefined)	NS1 function inh inconclusive, Pf growth 96h inconclusive
CC(C)c1ccc(CNc2cc(N3CCCC3)ccc2[N+](=O)[O-])cc1	Pf growth 96h inconclusive, HCV inh inconclusive
CC1CCCN(C(=O)Cn2c(=O)oc3cc(S(=O)(=O)N4CCCCC4)ccc32)C1 (centres undefined)	Pf growth 96h inconclusive, Pf growth 48h 1.31µM
Cc1ccnc(NC(=S)NC(=O)/C=C/c2ccc(Cl)cc2)c1	Pf growth 96h 4.1µM
CCCCCC(=O)O[C@]1(C(C)=O)CC[C@H]2[C@@H]3CCC4=CC(=O)CC[C@]4(C)[C@H]3CC[C@@]21C	Pf growth 96h 0.83µM, HCV inh inconclusive, Pf growth 48h 1µM
COc1ccccc1NC(=O)COc1ccc(Br)cc1CNC1CCCC1	HCV inh inconclusive, Pf growth 48h 12µM
Nc1cc(C(F)(F)F)ccc1OCC1CCCO1 (centres undefined)	none
CCOC(=O)c1c(NC(=O)COC)sc(C(C)=O)c1C	HCV inh 28µM
CCCNC(=O)c1cc(C2CCCN(C(=O)c3ccccc3)C2)on1 (centres undefined)	none (no result: NS1 function inh, SARS PLP yeast, Pf growth 96h, HCV inh, Pf growth 48h)
CCC(=O)N1CCc2cc(S(=O)(=O)NCCC(=O)Nc3cc(C)cc(C)c3)ccc21	Pf growth 48h inconclusive
COc1ccc(CNC(=O)COC(=O)c2cc3ccccc3o2)cc1	none (no result: NS1 function inh)
COc1ccccc1-c1cn[nH]c1-c1ccc(OCc2ccc(F)cc2)cc1O	Pf growth 96h 10µM, HCV inh inconclusive, Pf growth 48h 13µM
Cc1ccc(F)cc1NC(=O)C1CC(=O)N(Cc2ccccc2)C1 (centres undefined)	none (no result: NS1 function inh, SARS PLP yeast, Pf growth 96h, HCV inh, Pf growth 48h)
COc1cccc(-c2cc3nc(-c4ccccc4)cc(N4CCCC(O)C4)n3n2)c1 (centres undefined)	HCV inh 4µM, Pf growth 48h 12µM
Cc1cc(Nc2ccccc2Cl)nc(-c2ccccc2O)n1	Pf growth 96h inconclusive, HCV inh inconclusive, Pf growth 48h inconclusive
CCCC(=O)c1cc2c(cc1NC(=O)CC)OCCO2	HCV inh inconclusive, Pf growth 48h inconclusive
COc1ccc(N(CC(=O)NC2CC2)S(=O)(=O)c2ccccc2)cc1	none
O=C(NNc1ccccc1)c1ccc(Cl)c(Cl)c1	HCV inh inconclusive (no result: NS1 function inh, SARS PLP yeast, Pf growth 96h, Pf growth 48h)
O=C(NCC1CCCO1)c1cc2ccccc2cc1O (centres undefined)	Pf growth 96h inconclusive, Pf growth 48h inconclusive (no result: NS1 function inh)
COc1ccc(CCN2CC(O)=C(c3nc4ccccc4c(=O)[nH]3)C2=N)cc1OC	Pf growth 48h 13.1µM (no result: Pf growth 96h)
CC(CC(=O)Nc1ccc(F)cc1)S(=O)(=O)c1ccc2c(c1)NC(=O)CO2 (centres undefined)	Pf growth 96h inconclusive
COc1cccc(C(=O)C2CCCN(C(=O)CCC3=NNC(=O)CC3)C2)c1 (centres undefined)	none
